Test [1] in a line: antimalarial activity against Dd2 strain (AID 2302;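 active means growth inhibition above 50% at the single 2 µM test dose, taken to imply half-maximal potency below 2 µM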;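 further: 0% = DMSO untreated growth and 100% = chloroquine plus artemisinin killed control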). The following applies: P. falciparum Dd2 in RBCs, LDH growth readout, 72 h; at 2 µM; hits give high values.
Test [2] can be described thus: human hepatoma cell viability loss – ATP luminescence, cytotoxicity control for P. falciparum antimalarial project, primary screen (AID 2303;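 active means inhibition above 50%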;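 further: 0% = DMSO wells and 100% = digitonin-killed cells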). As to conditions: HepG2 viability, 24-48 h, at 10 µM, hits give high values.
The target of test [3] is L-lactate dehydrogenase (Plasmodium falciparum (isolate CDC / Honduras)) (UniProt Q27743). Briefly: PfLDH activity inhibition – cell lysate, 3D7 strain, counter-screen for P. falciparum growth inhibition project (AID 2304).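 Further: 0% = vehicle and 100% = reference inhibitor.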 As to conditions: P. falciparum 3D7 crude extract, LDH APAD/NBT absorbance; at 2 µM; hits give high values. In general terms: A counterscreen serves to expose hits that act by an unwanted route or on another target.
L-lactate dehydrogenase (Plasmodium falciparum (isolate CDC / Honduras)), sequence (Q27743 whole entry, looked up): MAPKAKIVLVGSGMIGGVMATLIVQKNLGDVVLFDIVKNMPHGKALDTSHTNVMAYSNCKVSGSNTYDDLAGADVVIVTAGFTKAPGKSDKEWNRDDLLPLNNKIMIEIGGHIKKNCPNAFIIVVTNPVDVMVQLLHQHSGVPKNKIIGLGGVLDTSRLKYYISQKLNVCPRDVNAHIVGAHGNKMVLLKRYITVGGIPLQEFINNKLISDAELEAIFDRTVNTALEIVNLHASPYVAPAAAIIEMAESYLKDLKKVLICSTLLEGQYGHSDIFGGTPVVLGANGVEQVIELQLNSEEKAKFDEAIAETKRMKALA

Test [4] can be described thus: inhibition of 3D7 malaria parasite growth – strain 3D7 (AID 2306).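 Further: 0% = DMSO wells and 100% = chloroquine plus artemisinin control wells.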 The following applies: P. falciparum 3D7 erythrocytic growth, LDH absorbance, 72 h; at 2 µM; hits give high values.
The target in test [5] is Calcium-dependent protein kinase 1 (Plasmodium falciparum (isolate 3D7)) (UniProt P62344). Briefly: PfCDPK1 kinase inhibitors, biochemical, TCAMS library (AID 1159585; cut-off not given, nearly all actives have IC50 up to about 0.98 µM;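 further: inhibitors leave more ATP so luminescence rises with inhibition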). As to conditions: recombinant PfCDPK1, Kinase-Glo ATP depletion luminescence. On the technique in general: In Kinase-Glo more light means more ATP remaining.
Calcium-dependent protein kinase 1 (Plasmodium falciparum (isolate 3D7)), sequence (P62344 whole entry, looked up): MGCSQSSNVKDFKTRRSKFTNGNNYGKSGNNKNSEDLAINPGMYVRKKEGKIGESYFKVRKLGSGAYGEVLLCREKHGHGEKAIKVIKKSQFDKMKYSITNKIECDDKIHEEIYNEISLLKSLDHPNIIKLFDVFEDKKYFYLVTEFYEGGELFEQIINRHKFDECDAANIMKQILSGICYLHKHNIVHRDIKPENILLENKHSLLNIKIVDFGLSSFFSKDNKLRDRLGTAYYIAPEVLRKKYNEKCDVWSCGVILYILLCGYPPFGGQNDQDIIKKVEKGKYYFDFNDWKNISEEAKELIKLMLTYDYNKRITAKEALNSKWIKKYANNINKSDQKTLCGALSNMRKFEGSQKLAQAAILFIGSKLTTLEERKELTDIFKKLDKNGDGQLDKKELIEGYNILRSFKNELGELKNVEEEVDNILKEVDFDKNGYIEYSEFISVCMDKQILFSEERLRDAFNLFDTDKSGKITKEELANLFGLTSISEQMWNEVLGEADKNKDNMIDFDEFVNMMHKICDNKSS
The target in test [6] is Plasmodium falciparum protein kinase 6 (PK6, PF3D7_1337100) (UniProt Q8IDW1). Briefly: PfPK6 kinase inhibitors, biochemical, TCAMS library (AID 1159586). The following applies: recombinant PfPK6, Kinase-Glo ATP depletion luminescence.
Plasmodium falciparum protein kinase 6 (PK6, PF3D7_1337100), sequence (Q8IDW1 1-305): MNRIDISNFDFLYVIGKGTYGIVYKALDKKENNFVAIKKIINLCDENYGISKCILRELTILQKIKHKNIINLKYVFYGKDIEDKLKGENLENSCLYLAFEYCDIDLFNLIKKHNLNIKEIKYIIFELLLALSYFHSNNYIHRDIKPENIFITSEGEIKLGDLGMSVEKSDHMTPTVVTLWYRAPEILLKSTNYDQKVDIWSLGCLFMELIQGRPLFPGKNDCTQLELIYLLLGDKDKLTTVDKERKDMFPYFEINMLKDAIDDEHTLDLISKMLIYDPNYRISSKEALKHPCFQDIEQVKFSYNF
For test [7], the target named is Protein kinase 7 (PK7), Plasmodium falciparum 3D7 (PF3D7_0213400) (UniProt Q7YTF7). Nature of the test: inhibition of Plasmodium PK7 catalytic activity – biochemical, TCAMS antimalarial set, Kinase-Glo luminescence (AID 1159587). The following applies: recombinant PfPK7, Kinase-Glo ATP depletion luminescence.
Protein kinase 7 (PK7), Plasmodium falciparum 3D7 (PF3D7_0213400), sequence (Q7YTF7 1-343): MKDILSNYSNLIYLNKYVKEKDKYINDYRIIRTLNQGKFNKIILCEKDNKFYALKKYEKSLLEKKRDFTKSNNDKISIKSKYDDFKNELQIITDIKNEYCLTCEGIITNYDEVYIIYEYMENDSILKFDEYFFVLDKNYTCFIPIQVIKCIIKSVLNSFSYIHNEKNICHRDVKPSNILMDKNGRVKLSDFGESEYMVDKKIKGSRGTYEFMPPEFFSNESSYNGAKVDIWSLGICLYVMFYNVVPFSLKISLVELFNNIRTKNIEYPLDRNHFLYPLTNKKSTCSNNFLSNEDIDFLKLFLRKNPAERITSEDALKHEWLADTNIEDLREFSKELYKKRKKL
Test [8] addresses Calcium-dependent protein kinase 4 (Plasmodium falciparum (isolate 3D7)) (UniProt Q8IBS5). Nature of the test: PfCDPK4 kinase inhibitors, biochemical, TCAMS library (AID 1159588; cut-off not given, nearly all actives have IC50 up to about 0.91 µM). As to conditions: recombinant PfCDPK4, Kinase-Glo ATP depletion luminescence.

A number with no mark means an inactive call. For some of these results: Results with a measured potency or affinity are listed apart. Active and inactive are the calls of the source. Unless noted, how the calls were made is not given here.

Calcium-dependent protein kinase 4 (Plasmodium falciparum (isolate 3D7)), sequence (Q8IBS5 whole entry, looked up): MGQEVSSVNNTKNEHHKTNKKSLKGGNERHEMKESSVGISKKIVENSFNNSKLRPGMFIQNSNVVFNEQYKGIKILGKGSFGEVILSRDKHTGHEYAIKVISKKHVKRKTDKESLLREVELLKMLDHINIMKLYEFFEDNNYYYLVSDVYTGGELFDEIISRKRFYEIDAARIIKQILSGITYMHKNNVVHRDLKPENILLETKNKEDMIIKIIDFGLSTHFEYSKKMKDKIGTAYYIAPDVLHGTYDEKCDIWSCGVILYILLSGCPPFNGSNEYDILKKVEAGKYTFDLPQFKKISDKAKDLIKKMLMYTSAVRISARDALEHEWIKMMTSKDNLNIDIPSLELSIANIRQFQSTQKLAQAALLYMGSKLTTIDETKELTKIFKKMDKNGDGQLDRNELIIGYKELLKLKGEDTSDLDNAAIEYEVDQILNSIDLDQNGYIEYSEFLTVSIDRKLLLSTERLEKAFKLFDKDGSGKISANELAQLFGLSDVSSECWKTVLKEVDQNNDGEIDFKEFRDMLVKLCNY

Consider `CC1(C)CC(NC(=O)NC2CCN(Cc3ccccc3)CC2)CC(C)(CNC(=O)NC2CCN(Cc3ccccc3)CC2)C1` (stereo not given), for which the growth inhibition in test [1] was 2%; in test [4], 93% (active). Besides, the inhibition in test [2] is 10%; in test [3] it was 5%. The result in test [5], in test [6], in test [7] and in test [8] was inactive.
For `O=C(NCc1cccc(C(F)(F)F)c1)C(c1cc2ccccc2o1)N1CCN(C(c2ccccc2)c2ccccc2)CC1` (stereo not given), the growth inhibition was 80% (active) in test [1] and 91% (active) in test [4]. Further, the figures for the inhibition in test [2] and in test [3] were -4% and 0%, respectively. Besides, the result in test [5], in test [6], in test [7] and in test [8] was inactive.
For the molecule `COc1ccc(CNC2Cc3ccccc3C2)cc1-c1ccc(S(=O)(=O)NCCN2CCCC2)s1`, the growth inhibition is 100% (active) in test [1] and 101% (active) in test [4]. In addition, the inhibition in test [2] is 89% (active); in test [3] it was 4%. The outcome in test [5], in test [6], in test [7] and in test [8] was inactive.
On to `CC(C)(C)C1CCC(C(=O)c2ccc3ccccc3c2O)CC1` (stereo not given), for which the growth inhibition in test [1] was 63% (active); in test [4], 83% (active). Besides, the values for the inhibition in test [2] and in test [3] were -4% and -1%, respectively. Further, the result in test [5], in test [6], in test [7] and in test [8] was inactive.
As to `c1ccc2c(NCCCCCCCNc3ccnc4ccccc34)ccnc2c1`, the values for the growth inhibition in test [1] and in test [4] were 94% (active) and 101% (active), respectively. Also, the inhibition in test [2] was 91% (active); in test [3] it was 1%. Further, the result in test [5], in test [6], in test [7] and in test [8] was inactive.
Turning to `O=c1cc(NCCNCc2cccc(-c3ccccc3)c2)[nH]c2ccccc12`, the values for the growth inhibition in test [1] and in test [4] were 68% (active) and 93% (active), respectively. Besides, the inhibition in test [2] was -2%; in test [3], -6%. Further, the outcome in test [5], in test [6], in test [7] and in test [8] was inactive.
In the case of `CCCCNC(=O)c1cc(CNC2CCCCC2)ccc1-c1cccc(CNCc2ccc(-c3ccccc3)cc2)c1`, the growth inhibition in test [1] is 85% (active); in test [4] it was 100% (active). The inhibition was 100% (active) in test [2] and 0% in test [3]. For the same molecule, the result in test [5], in test [6], in test [7] and in test [8] was inactive.
As for `COc1c(C2CCN(CCCCNC(=O)c3ccc(-c4ccc(Cl)cc4)c(OCCN(C)C)c3)CC2)ccc2c1CCCC2`, the values for the growth inhibition in test [1] and in test [4] were 86% (active) and 101% (active), respectively. In addition, the inhibition in test [2] was 100% (active); in test [3] it was 2%. The result in test [5], in test [6], in test [7] and in test [8] was inactive.
As for `Cc1cc(N[C@@H](Cc2ccccc2)C(=O)Nc2ccccc2)nc(Nc2ccccc2)n1`, the figures for the growth inhibition in test [1] and in test [4] were 69% (active) and 101% (active), respectively. The figures for the inhibition in test [2] and in test [3] were 8% and -1%, respectively. Besides, the result in test [5], in test [6], in test [7] and in test [8] was inactive.
For `Cc1noc(C)c1-c1cccc(CNCc2cccc(-c3ccc(-c4nc5ccccc5[nH]4)s3)c2)c1`, the growth inhibition in test [1] was 29%; in test [4] it was 101% (active). Besides, the inhibition in test [2] is 24%; in test [3] it was -1%. In addition, the outcome in test [5], in test [6], in test [7] and in test [8] was inactive.
As for `CCN(CC)CCCCNc1cc(-c2[nH]c(-c3c(Cl)cccc3Cl)nc2-c2ccc3cc(OC)ccc3c2)ccn1`, the growth inhibition in test [1] was 93% (active); in test [4], 95% (active). In addition, the inhibition in test [2] is 23%; in test [3] it was -5%. For the same molecule, the outcome in test [5], in test [6], in test [7] and in test [8] was inactive.
Take `CC[C@H](N=C(Nc1ccc(-c2ccccc2)cc1)Nc1ccc(C#N)cc1O)c1ccccc1`: the growth inhibition in test [1] was 97% (active); in test [4] it was 99% (active). The inhibition in test [2] was -6%; in test [3] it was 4%. Moreover, the result in test [5], in test [6], in test [7] and in test [8] was inactive.
On to `COc1ccc2ncc(F)c(CCN3C[C@H](CNCc4cc(F)c5c(c4)NC(=O)CO5)[C@H](O)C3)c2n1`, for which the growth inhibition in test [1] is 23%; in test [4], 94% (active). Further, the inhibition in test [2] was 3%; in test [3], -7%. Moreover, the outcome in test [5], in test [6], in test [7] and in test [8] was inactive.
`Cc1cccc(CNc2nc(C)cc(NCCC(=O)Nc3ccccc3)n2)c1`: the growth inhibition is 54% (active) in test [1] and 101% (active) in test [4]. Besides, the inhibition in test [2] is 15%; in test [3], -3%. The result in test [5], in test [6], in test [7] and in test [8] was inactive.
Regarding `c1cc(CN2CCCCC2)cc(-c2cccc(-c3nc4ccccc4[nH]3)c2)c1`, the growth inhibition was 37% in test [1] and 100% (active) in test [4]. Besides, the inhibition in test [2] was 39%; in test [3], 0%. In addition, the outcome in test [5], in test [6], in test [7] and in test [8] was inactive.
On to `CN1CCC(C(=O)N(Cc2ccc(-c3ccc(CNCCc4ccc(S(C)(=O)=O)cc4)cn3)cc2)Cc2cccc(F)c2)CC1`, for which the growth inhibition in test [1] was 90% (active); in test [4] it was 98% (active). Moreover, the inhibition in test [2] was 10%; in test [3], -4%. For the same molecule, the outcome in test [5], in test [6], in test [7] and in test [8] was inactive.
For the molecule `CS(=O)(=O)c1ccc(CCNCc2ccc(-c3cccc(-c4nc5ccccc5[nH]4)c3)cc2)cc1`, the results for the growth inhibition in test [1] and in test [4] were 99% (active) and 100% (active), respectively. For the same molecule, the inhibition in test [2] was 40%; in test [3], -4%. The outcome in test [5], in test [6], in test [7] and in test [8] was inactive.
On to `C=C(C)CSc1nc2c(c(=O)n1Cc1ccco1)C1(CCCCC1)Cc1ccccc1-2`, for which the growth inhibition in test [1] is 68% (active); in test [4], 97% (active). The inhibition in test [2] was 2%; in test [3], -9%. In addition, the result in test [5], in test [6], in test [7] and in test [8] was inactive.
As for `CCOc1ccccc1CNc1nccc(NCc2ccc(Cl)cc2Cl)n1`, the growth inhibition in test [1] is 58% (active); in test [4] it was 83% (active). Besides, the results for the inhibition in test [2] and in test [3] were 26% and -3%, respectively. The outcome in test [5], in test [6], in test [7] and in test [8] was inactive.
As to `COc1ccc(NC(=O)Nc2cc(C)nc3ccccc23)cc1Cl`, the growth inhibition in test [1] was 49%; in test [4], 104% (active). Moreover, the inhibition is 4% in test [2] and -2% in test [3]. Also, the outcome in test [5], in test [6], in test [7] and in test [8] was inactive.

What is called inhibition is the change of the read-out against control, counted positive when it falls.

These data come from PubChem BioAssay.
